Compound activity deposited in PubChem by National Center for Advancing Translational Sciences (NCATS).
The list is not random: actives were taken first. Their share in the collection is about 0.95%.
RE007 growth inh: less growth of the S. pombe RE007 Vpr strain | AID 651644 | actives 0.21% (n = 360,000) | Potency, µM (highest dose often 92.2 µM), for inactives: at the top dose activity change, negative = less growth, actives largely listed as inhibitors | S. pombe RE007 Vpr strain, BacTiter-Glo ATP luminescence, 24 h; active means well fitted falling curve with a large enough effect; inconclusive means small, poorly fitted or top-dose-only effect; inactive means no such curve, though single readings can be large or run the other way; further: nearly all actives have a fitted effect of over 50% in size
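Fission yeast strain RE007, carrying one chromosomally integrated HIV-1 vpr copy, was seeded at OD 0.01 in PMG+AL medium with 23 nL pinned compound. After 24 h at 30 °C and 99% humidity, viability was read by BacTiter-Glo luminescence.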
Giardia FBPA inh: inhibitors of Giardia lamblia fructose-1,6-bisphosphate aldolase | purified Giardia FBPA | A8B2U2 | Potency, µM (highest dose often 59.6 µM), for inactives: at the top dose activity, negative = inhibition, most hits filed as inhibitors | actives 0.71% (n = 290,000); further: nearly all actives have a fitted effect of over 55% in size
Target sequence (A8B2U2 whole entry, looked up): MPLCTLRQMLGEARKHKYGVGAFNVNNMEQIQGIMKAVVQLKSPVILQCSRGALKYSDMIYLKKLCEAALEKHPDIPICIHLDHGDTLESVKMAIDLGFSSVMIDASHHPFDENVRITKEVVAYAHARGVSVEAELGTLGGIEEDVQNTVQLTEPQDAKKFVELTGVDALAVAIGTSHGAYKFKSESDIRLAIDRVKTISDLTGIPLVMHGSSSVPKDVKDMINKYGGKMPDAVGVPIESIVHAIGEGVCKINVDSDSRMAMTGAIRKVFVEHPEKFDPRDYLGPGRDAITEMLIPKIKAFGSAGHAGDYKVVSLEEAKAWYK
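40 nM FBPA preincubated 10 min at RT with compound (up to 57.5 uM final), then substrate plus GAPDH/TPI/NAD/arsenate coupling and diaphorase/resazurin added. Fluorescence read after 20 min at RT, 525/598 nm.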
TbPYK inhibitor: blocks Trypanosoma brucei pyruvate kinase | Potency, µM (doses to about 76.8 µM), for the others: top-dose activity, negative = inhibition, hits mostly inhibitors | TbPYK enzyme, Kinase-Glo Plus ATP luminescence, 45 min | actives 0.12% (n = 410,000); further: nearly all actives have a fitted effect of over 50% in size
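Screened from lowest to highest concentration, compounds were pinned into TbPYK/substrate mixtures, and ADP (130 uM final) was added. Plates sat at room temperature for 45 min prior to Kinase-Glo Plus detection by luminescence.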
LmPK inh: LmPK (Leishmania mexicana) enzyme inhibition; Q27686; purified LmPK, Kinase-Glo ATP luminescence, 1 h; Potency, µM (doses to about 57.5 µM), for the others: top-dose activity change, negative = inhibition, actives largely listed as inhibitors; actives 0.37% (n = 290,000)
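ATP generated from ADP (0.1 mM) and PEP (0.5 mM) by 0.1 nM LmPK over 1 h at room temperature (pH 7.2 imidazole buffer) was detected by coupled luciferase luminescence. Values were normalized to uninhibited and no-enzyme wells.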
An asterisk follows results filed as active; ? = inconclusive; nt = not tested or not shown; ! = a repeat was not active; [ ] = another dose, or the depositor's remark. Unless noted, the call rests on the fitted dose curve; in most records, active means well fitted curve in the direction sought with a large enough effect; inconclusive means small, poorly fitted or top-dose-only effect, or another doubt; inactive means no such curve, though single readings can be large; an effect the other way counts as inactive or inconclusive. On the % scale 0 is the no-effect control and ±100 the full control effect; potency means the concentration at half of the fitted maximal effect.

SMILES	RE007 growth inh	Giardia FBPA inh	TbPYK inhibitor	LmPK inh
O=C(CSc1nnc2ccccn12)Nc1ccc2c(c1)OCCO2	-14%	3%	1%	1%
Cc1cccc2cc(C#N)c(NCCNS(=O)(=O)c3ccccc3)nc12	17%	-13%	3%	-4%
Cc1cc(F)ccc1-c1cc(C(=O)NCc2cccs2)[nH]n1	5%	nt	4%	nt
CCc1cc(-c2n[nH]c(=S)n2-c2cccc(C)c2)cs1	5%	9%	11µM*	4.5µM*
Cc1ccc(-c2c3c(=O)n(C)c(=O)n(C)c3c3c(C)nc4ccccc4n23)cc1	nt	nt	-2%	nt
COC(=O)CCCC1=CC2=CC(=O)C(C)(OC(=O)c3cccs3)C(=O)C2=CN1CCc1c[nH]c2ccccc12 (stereo unspecified)	-4%	0.45µM*	2%	-6%[11.5 µM]
COc1ccc(Cn2cc(CN3CC(N4CCN(C5CCN(C)CC5)CC4)CS3(=O)=O)nn2)cc1 (stereo unspecified)	2%	nt	-1%	nt
CCC(/C=C1\Sc2ccc(OC)cc2N1CC)=C\c1sc2ccc(OC)cc2[n+]1CCCS(=O)(=O)[O-]	0%	-8%	?	-18%
CC(C)NC[C@@H](O)c1ccc(O)c(O)c1	1%[18.4 µM]	7.1µM*	-7%	0%
CC(COc1ccccc1)NN (stereo unspecified)	nt	nt	4%	nt
COc1cc2c(c(OC)c1OC)-c1ccc(SC)c(=O)cc1C(NC=O)CC2 (stereo unspecified)	-24%	nt	0%	nt
Cc1cccc(-n2c(CNC(=O)c3cccc([N+](=O)[O-])c3C)n[nH]c2=S)c1	-8%	-16%	8.9µM*	-1%[11.5 µM]
CN1CCN(c2ncc3nc(-c4cccs4)c(=O)n(C[C@H]4CCCO4)c3n2)CC1	nt	-4%	-6%	nt
O=C1NCCN(Cc2ccc(F)cc2)C1=O	nt	nt	-5%	nt
COc1ccccc1CNc1nc2c(S(=O)(=O)c3ccccc3)nnn2c2ccc(Cl)cc12	nt	nt	1%	nt
CCc1ccccc1-n1c(-c2ccncc2)n[nH]c1=S	18%	7%	25µM*	13µM*
CC(O)(c1ccc(F)c(F)c1)c1nc(-c2ccc3ccccc3c2)cs1 (stereo unspecified)	-8%[18.4 µM]	nt	1%	nt
COc1cc(/C=C/C(=O)OCC(=O)N2CCCCCC2)cc(OC)c1OC	-8%	nt	0%	nt
O=C(c1ccco1)N1CCN(C(=O)c2ccco2)CC1	5%	nt	4%	nt
C=CCN=C1N[C@@H](c2cccc(C(F)(F)F)c2)C(C(=O)OC)=C(C)N1CC	-12%	16µM*	-11%	-8%
Fc1ccc(-n2c(-c3cc(C4CC4)[nH]n3)n[nH]c2=S)cc1Cl	-7%	-18%	?	11µM*
O=C1CC(N2CCN(c3ccccc3Cl)CC2)C(=O)N1c1cccc(F)c1 (stereo unspecified)	35µM*	3%	2%	0%
CCn1cc(C(=O)NCCN(CC(C)C)CC(C)C)c(=O)c2cc(S(=O)(=O)N(C)C3CCCCC3)ccc21	nt	nt	2%	nt
Cn1c(-c2ccc(Br)o2)nc2cc(Br)ccc21	-8%	0%	?	-25%
Cc1cc(Cl)ccc1OCc1n[nH]c(=S)n1C1CCCCC1	-18%	29%	?	13µM*
SMILES	RE007 growth inh	Giardia FBPA inh	TbPYK inhibitor	LmPK inh
Cc1cccc2nc(=S)n(C(=O)c3ccco3)n12	-22%	0%	-20%	13µM*
COc1ccc(Br)cc1C(C[N+](=O)[O-])c1c(N)n(C)c(=O)n(C)c1=O (stereo unspecified)	10µM*	-3%	-4%	-1%
C=CCn1c(Cc2ccccc2)n[nH]c1=S	10%	?	?	0%
COc1cccc(N/C=C/C(=O)c2ccc(C)cc2)c1	-18%	22%	-25%	-6%
CCc1ccccc1N1CSC2=C(C#N)C(c3ccccc3F)CC(=O)N2C1 (stereo unspecified)	-14%	6.3µM*	8.9µM*	14%
Cc1ccc(C(=O)CSc2nc(C)cc(=O)[nH]2)cc1	-2%	nt	0%	-4%
COC(=O)c1cc(=O)c(O)c2c(O)c(O)ccc2c1	nt	5µM*	nt	nt
Cc1ccc(/C=N/NC(=O)c2ccoc2C)s1	-18%	-1%	-13%	14µM*
Cc1ccc(/C=C/C(=O)NCCc2cccc(Cl)c2)o1	10%	3%	16µM*	2%
CCOC(=O)c1ccc(N2C(=O)CC(N3CCC(Nc4ccc(F)cc4)CC3)C2=O)cc1 (stereo unspecified)	7.9µM*	-1%	-7%	3%
CCc1ccc(C2=NN(S(C)(=O)=O)C(c3cccs3)C2)cc1 (stereo unspecified)	-14%	5%	-7%	22µM*
CCN1CCN(c2nc(C)nc3c2sc(=S)n3C)CC1	-5%	18µM*	?	-4%
C=CCNC1=C(Cl)C(=O)c2ccccc2C1=O	20µM*	?	-1%	-12%
O=C1C=CC(=O)C(C2=C3C(=O)N(CCc4ccccc4)CC(=O)N3CCC2)=C1	-11%	18µM*	2.5µM*	?
Cc1cc(-c2n[nH]c(=S)n2-c2ccccc2C)cs1	0%	-1%	?	10µM*
CCOC(=O)CNC1CC(=O)N(c2ccc(Br)cc2)C1=O (stereo unspecified)	13µM*	2%	0%	-12%
O=C(C1CCCN(C2CC(=O)N(c3ccc(Cl)cc3)C2=O)C1)N1CCCC1 (stereo unspecified)	5.6µM*	nt	3%	3%
O=C1C=CC2=C3c4cc(O)c(O)cc4CC3(O)COC2=C1O (stereo unspecified)	-15%	11µM*	?	nt
O=C(C1CCCN(C2CC(=O)N(c3ccc(F)cc3)C2=O)C1)N1CCCC1 (stereo unspecified)	45µM*	nt	-1%	4%
COc1ccccc1-c1nnc(NC(=O)c2ccc(S(=O)(=O)N3CCOCC3)cc2)o1	-5%	nt	-1%	2%
Fc1cccc(-c2csc(-c3ccno3)n2)c1	-21%	-1%	-14%	0%
Cc1ccc(C2=NN(S(C)(=O)=O)C(c3cccs3)C2)cc1 (stereo unspecified)	-28%	4%	-9%	-24%
CS(=O)(=O)N1CCCc2cc(C(=O)Nc3cccc(C(F)(F)F)c3)ccc21	nt	nt	-4%	nt
COc1ccc(-n2c(=O)c3sc4ccccc4c3n(CC(=O)Nc3ccccc3F)c2=O)cc1	nt	nt	-8%	nt
COC(=O)c1ccccc1-n1cc2c(c1-c1cccc(C)c1)c(=O)n(C)c(=O)n2C	nt	nt	-3%	nt
SMILES	RE007 growth inh	Giardia FBPA inh	TbPYK inhibitor	LmPK inh
C=CC1=C(C(=O)O)N2C(=O)[C@@H](NC(=O)C(N=O)c3csc(N)n3)[C@H]2SC1 (stereo partly specified)	nt	16µM*	-7%	nt
CCOC(=O)[C@@H](NC(=O)/C=C/[C@H]1O[C@@H](n2ccc(=O)[nH]c2=O)[C@H](O)[C@@H]1O)C(C)C	6%	nt	-1%	nt
CN1CCN(CC(=O)Nc2nc3ccccc3s2)CC1	-6%	?	10%	-1%
CCc1oc(C(=O)O)cc1COC	-5%	-2%	-3%	9%
O=S(=O)(Nc1cc(Sc2ncn[nH]2)c(O)c2ccccc12)c1ccccc1	?	2µM*	?	14µM*
COc1cc(OC)c(OC)cc1CN1CCN(Cc2ccc(SC)cc2)CC1	-11%	?	-10%	-1%
